The nature of assay [1]: NCI Yeast Anticancer Drug Screen. Data for the rad50 strain (AID 155).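 Note: 0% = growth of vehicle-only cultures of the same strain.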 To be noted: S. cerevisiae rad50 strain growth inhibition; at 50.0 µM; active compounds read high. A digest of the protocol: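 Cells are treated with compound, grown, and their growth is then scored against vehicle-only cultures of the same repair-deficient yeast strain.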
The nature of assay [2]: NCI Yeast Anticancer Drug Screen. Data for the mec2-1 strain (AID 157). Conditions: S. cerevisiae mec2-1 strain, at 50.0 µM, active compounds read high. A digest of the protocol: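 Compounds were applied to mec2-1 yeast cells. Their growth was then compared with that of vehicle-treated cultures to give growth inhibition.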
Assay [3] is described as follows: NCI Yeast Anticancer Drug Screen. Data for the sgs1 mgt1 strain (AID 161).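 Note: 0% = growth of cultures given vehicle only.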 To be noted: S. cerevisiae sgs1 mgt1 strain, at 50.0 µM, active compounds read high. A digest of the protocol: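 This yeast growth screen uses a strain with defined DNA-repair lesions; compound-treated growth is compared with vehicle-treated growth.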
A short description of assay [4]: NCI Yeast Anticancer Drug Screen. Data for the cln2 rad14 strain (AID 165).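 Note: 0% = growth equal to vehicle treated cultures.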 To be noted: S. cerevisiae cln2 rad14 strain, at 50.0 µM, active compounds read high. A digest of the protocol: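 Strain: cln2 rad14 yeast, altered in cell cycle control and DNA damage repair. Read-out: growth inhibition vs vehicle.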
The nature of assay [5]: NCI Yeast Anticancer Drug Screen. Data for the bub3 strain (AID 167). To be noted: S. cerevisiae bub3 mutant strain, at 50.0 µM, active compounds read high. The method, boiled down: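 Part of a panel of yeast mutants defective in DNA damage repair or cell cycle regulation. Each strain is grown with compound, and inhibition is calculated relative to solvent-treated cultures.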
The nature of assay [6]: NCI Yeast Anticancer Drug Screen. Data for the mlh1 rad18 strain (AID 175). Conditions: S. cerevisiae mlh1 rad18 strain growth inhibition; at 50.0 µM; active compounds read high. The method, boiled down:
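A repair-deficient yeast strain is exposed to test compound, and growth is scored relative to vehicle-treated controls.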

This is part of a sample that, as a whole, favours compounds with a hit. Of some 79,000 tested, about 15% had one in any assay. Unmarked numbers belong to inactive results. Active and inactive are the calls of the source. Cut-off read from the data, not from the text of the source: active = growth inhibition above about 70%; inactive = the rest.

On to `Oc1cccc2ccc[n+](CCc3ccccc3)c12`, for which the growth inhibition in assay [1] is 1.4%; in assay [2] it was 9.15%; in assay [3], 8.7%; in assay [4], -13.5%; in assay [5] it was -5.9%; in assay [6], 31.6%.
For `Cc1cccc(NN)c1`, the growth inhibition is 59.6% in assay [1]; 32.1% in assay [2]; 7.45% in assay [3]; 30% in assay [4]; 23.3% in assay [5]; 32.9% in assay [6].
In the case of `CCOc1c(N=Nc2ccccc2Cl)c(C)nn1C(N)=S`, the growth inhibition in assay [1] is -14.2%; in assay [2], 8.7%; in assay [3], 45.5%; in assay [4], -2.25%; in assay [5] it was 53.4%; in assay [6], 49.4%.
As to `CC(=O)NC1C(OCc2ccccc2)OC(CO)C(O)C1OCC(=O)N1CCCC1C(=O)NC(CCC(=O)NCCCCCNc1c2ccccc2nc2cccc([N+](=O)[O-])c12)C(N)=O` (stereo not given), the growth inhibition is 42.9% in assay [1]; 57.6% in assay [2]; 47.6% in assay [3]; 78.2% (active) in assay [4]; 0.55% in assay [5]; 72.5% (active) in assay [6].
Turning to `CCOC(=O)C(C)(C)Oc1ccc2c(=O)cc(-c3ccc(Cl)cc3)oc2c1`, the growth inhibition is -19.6% in assay [1]; -20.1% in assay [2]; -30.3% in assay [3]; -14.5% in assay [4]; -38.9% in assay [5]; -29.4% in assay [6].
For `NC(=S)NNC(=O)c1ccc([N+](=O)[O-])cc1`, the growth inhibition was 10.4% in assay [1]; 18.9% in assay [2]; -3.1% in assay [3]; -17.9% in assay [4]; 1.35% in assay [5]; 36.9% in assay [6].
`COC1CC(NC(=O)C(F)(F)F)C(O)C(CNC(=O)C(F)(F)F)O1` (stereo not given): the growth inhibition was -32.5% in assay [1]; 17.2% in assay [2]; -3.55% in assay [3]; -14% in assay [4]; 16.1% in assay [5]; 19.4% in assay [6].
As to `O=C(CN1C(=O)c2ccccc2C1=O)NCCO`, the growth inhibition in assay [1] was -26.8%; in assay [2], -29.1%; in assay [3], -11.8%; in assay [4], -11.7%; in assay [5] it was -29.1%; in assay [6], -17.2%.
`Cc1c(F)c(F)c(-c2c(F)c(F)c(C)c(F)c2F)c(F)c1F`: the growth inhibition is 5% in assay [1]; -35.2% in assay [2]; -17.3% in assay [3]; 8.3% in assay [4]; -16.2% in assay [5]; 0.1% in assay [6].
Turning to `O=C1NC(=S)N/C1=C\c1cccs1`, the growth inhibition in assay [1] is -20.6%; in assay [2], -7.25%; in assay [3], 15.4%; in assay [4], -19.9%; in assay [5], -7.35%; in assay [6] it was -44.6%.
In the case of `Cc1[nH]c(=O)[nH]c(=O)c1/C=C/C(=O)NC(CO)CS(=O)C(C)C` (stereo not given), the growth inhibition in assay [1] is 83.2% (active); in assay [2], 63.5%; in assay [3], 95.4% (active); in assay [4], 64.7%; in assay [5] it was 79.7% (active); in assay [6], 85.7% (active).
Regarding `Cc1cc(C(=O)C[n+]2ccccc2)c(CN2C(=O)c3ccccc3C2=O)c(=O)n1C`, the growth inhibition in assay [1] is 14.8%; in assay [2], -14.3%; in assay [3] it was -3.9%; in assay [4] it was -19.1%; in assay [5], 6.3%; in assay [6] it was 6.55%.
In the case of `Cc1nc2cnc(N)nc2nc1C`, the growth inhibition in assay [1] was -6.85%; in assay [2] it was -16.9%; in assay [3], -3.65%; in assay [4] it was -40.4%; in assay [5], 0.8%; in assay [6], 0.75%.
For the molecule `CCOc1ccc(N=C2C=C(Nc3ccc(OCC)cc3)C(=Nc3ccc(OCC)cc3)C=C2Nc2ccc(OCC)cc2)cc1`, the growth inhibition in assay [1] was -17.7%; in assay [2], -14.5%; in assay [3], -24.2%; in assay [4], -18.4%; in assay [5], 2.35%; in assay [6], -24.5%.
Consider `O=C(O)C1CC1Br` (stereo not given), for which the growth inhibition in assay [1] was 9.15%; in assay [2] it was -15.3%; in assay [3], -3.65%; in assay [4] it was -14.4%; in assay [5] it was 2.45%; in assay [6], 5.8%.
`CC1(C)C(C#N)C1C1=C(N2CCOCC2)[C@]2(C)C(OC(=O)c3ccccc3)CC[C@@H]2C1` (stereo not given in full): the growth inhibition in assay [1] was -8.6%; in assay [2], -17.2%; in assay [3], -8.7%; in assay [4], 7.7%; in assay [5], 12.4%; in assay [6], 4.15%.
For the molecule `O=C(O)C1c2ccccc2-c2ccccc21`, the growth inhibition in assay [1] is 52.4%; in assay [2], 31.6%; in assay [3], 41.5%; in assay [4], -37.7%; in assay [5], 37.6%; in assay [6] it was 39%.
As to `O=C(Nc1cc(Cl)c(Cl)cc1Cl)N1CCOCC1`, the growth inhibition was 0.15% in assay [1]; -30.7% in assay [2]; -11.2% in assay [3]; 5.25% in assay [4]; -6.1% in assay [5]; -5.15% in assay [6].
`Cc1ccc(C)c(I)c1`: the growth inhibition in assay [1] is 7.2%; in assay [2] it was -3.55%; in assay [3] it was 6.1%; in assay [4] it was -9.95%; in assay [5], -2.55%; in assay [6], 14.1%.
Take `Cc1cc2c(c(C(=O)NCCC(=O)N[C@@H](C)C(=O)OCc3ccccc3)c1)Oc1c(cc(C)cc1C(=O)NCCC(=O)N[C@@H](C)C(=O)OCc1ccccc1)S2`: the growth inhibition in assay [1] was 24%; in assay [2], 10.8%; in assay [3] it was 30.1%; in assay [4], 28.8%; in assay [5] it was -9.8%; in assay [6] it was 27.1%.

(Values after PubChem BioAssay (NCI).)
